# Measured values as given in paper PMC7862700, “An all-to-all approach to the identification of sequence-specific readers for epigenetic DNA modifications on cytosine”.
# Key:
# Assay in all cases: DAPPL (digital affinity profiling via proximity ligation, sequencing); 10 mM Tris-HCl pH 7.5, 50 mM NaCl, 1 mM DTT, 4% glycerol, room temperature, 30 min; GST-TFs on glutathione beads, 16-mer random dsDNA library, 0.1% formaldehyde crosslink after washing; high values mean tight binding
# FLI1 = target: T1, FLI1 (Homo sapiens, UniProt Q01543 1-452); details: protein: recombinant; tags: N-terminal GST; dsDNA, one strand shown
# T1 sequence: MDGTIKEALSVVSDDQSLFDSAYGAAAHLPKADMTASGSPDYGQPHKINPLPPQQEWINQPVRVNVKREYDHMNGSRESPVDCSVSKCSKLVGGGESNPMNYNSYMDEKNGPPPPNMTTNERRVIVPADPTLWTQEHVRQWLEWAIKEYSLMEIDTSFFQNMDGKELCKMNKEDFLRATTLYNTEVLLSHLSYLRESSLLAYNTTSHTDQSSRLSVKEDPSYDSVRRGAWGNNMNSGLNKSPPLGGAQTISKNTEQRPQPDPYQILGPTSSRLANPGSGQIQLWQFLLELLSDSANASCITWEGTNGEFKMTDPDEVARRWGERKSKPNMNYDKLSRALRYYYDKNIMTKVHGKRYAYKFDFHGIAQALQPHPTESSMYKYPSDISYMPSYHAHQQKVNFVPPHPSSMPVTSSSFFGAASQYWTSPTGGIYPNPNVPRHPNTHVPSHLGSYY
# Summary of the method: (§1)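 Human transcription factors fused to GST were expressed in yeast, captured on glutathione beads, given DNA barcodes and pooled with a GST-only negative control. Pools were incubated with 200 nmole of a 16-mer random double-stranded DNA library in Tris/NaCl/DTT/glycerol buffer at room temperature for 30 min. They were then washed, crosslinked with 0.1% formaldehyde, proximity-ligated (BsaI/T4 ligase, 1 h, 37 °C), PCR-amplified and sequenced on an Illumina NextSeq500. Binding signal is each 6-mer's read frequency for a factor divided by its frequency for the GST control.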
# ELK1 = target: T2, ELK1 (Homo sapiens, UniProt P19419 1-428); details: protein: recombinant; tags: N-terminal GST; dsDNA, one strand shown
# T2 sequence: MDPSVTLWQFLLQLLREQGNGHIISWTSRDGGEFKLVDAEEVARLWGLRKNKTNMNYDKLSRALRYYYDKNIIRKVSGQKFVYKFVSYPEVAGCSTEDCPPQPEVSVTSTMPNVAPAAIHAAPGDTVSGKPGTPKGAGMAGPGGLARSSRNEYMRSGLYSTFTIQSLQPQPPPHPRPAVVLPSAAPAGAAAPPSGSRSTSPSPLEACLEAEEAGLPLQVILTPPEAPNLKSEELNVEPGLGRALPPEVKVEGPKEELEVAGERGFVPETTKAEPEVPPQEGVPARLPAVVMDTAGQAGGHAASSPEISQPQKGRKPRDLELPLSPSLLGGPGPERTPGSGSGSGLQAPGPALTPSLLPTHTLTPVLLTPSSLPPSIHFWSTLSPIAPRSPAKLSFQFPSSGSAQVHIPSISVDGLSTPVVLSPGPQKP
# Summary of the method: as §1
# GABPA = target: T3, GABPA (Homo sapiens, UniProt Q06546 1-454); details: protein: recombinant; tags: N-terminal GST; dsDNA, one strand shown
# T3 sequence: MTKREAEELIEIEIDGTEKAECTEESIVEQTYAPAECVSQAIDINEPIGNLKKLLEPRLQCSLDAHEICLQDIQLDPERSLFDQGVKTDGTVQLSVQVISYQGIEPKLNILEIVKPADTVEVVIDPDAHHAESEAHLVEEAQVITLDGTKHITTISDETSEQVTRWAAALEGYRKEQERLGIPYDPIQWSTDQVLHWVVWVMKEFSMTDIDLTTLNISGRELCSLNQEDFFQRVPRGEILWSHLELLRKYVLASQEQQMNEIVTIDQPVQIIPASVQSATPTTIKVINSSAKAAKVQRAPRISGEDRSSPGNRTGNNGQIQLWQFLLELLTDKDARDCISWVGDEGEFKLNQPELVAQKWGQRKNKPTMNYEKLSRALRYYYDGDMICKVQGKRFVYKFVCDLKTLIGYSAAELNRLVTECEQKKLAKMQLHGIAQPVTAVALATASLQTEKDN
# Summary of the method: as §1
# ERG = target: T4, ERG (Homo sapiens, UniProt P11308 1-479); details: protein: recombinant; tags: N-terminal GST; dsDNA, one strand shown
# T4 sequence: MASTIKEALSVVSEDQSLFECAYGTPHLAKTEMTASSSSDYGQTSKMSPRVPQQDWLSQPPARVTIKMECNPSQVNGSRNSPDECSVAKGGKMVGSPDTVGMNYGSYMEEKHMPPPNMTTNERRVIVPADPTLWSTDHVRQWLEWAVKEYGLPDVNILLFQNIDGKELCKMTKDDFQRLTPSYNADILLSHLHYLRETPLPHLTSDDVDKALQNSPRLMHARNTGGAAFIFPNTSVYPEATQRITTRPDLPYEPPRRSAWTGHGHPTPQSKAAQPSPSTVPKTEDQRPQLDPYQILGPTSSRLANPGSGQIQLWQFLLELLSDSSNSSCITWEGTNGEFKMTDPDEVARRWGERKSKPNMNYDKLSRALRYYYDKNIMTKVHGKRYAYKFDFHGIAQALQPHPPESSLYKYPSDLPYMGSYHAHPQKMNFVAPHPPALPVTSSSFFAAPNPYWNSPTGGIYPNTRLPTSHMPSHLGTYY
# Summary of the method: as §1
# ELF1 = ELF1 (Homo sapiens, UniProt P32519 1-619); details: protein: recombinant; tags: N-terminal GST; dsDNA, one strand shown
# Summary of the method: as §1
# EHF = target: T5, EHF (Homo sapiens, UniProt Q9NZC4 1-300); details: protein: recombinant; tags: N-terminal GST; dsDNA, one strand shown
# T5 sequence: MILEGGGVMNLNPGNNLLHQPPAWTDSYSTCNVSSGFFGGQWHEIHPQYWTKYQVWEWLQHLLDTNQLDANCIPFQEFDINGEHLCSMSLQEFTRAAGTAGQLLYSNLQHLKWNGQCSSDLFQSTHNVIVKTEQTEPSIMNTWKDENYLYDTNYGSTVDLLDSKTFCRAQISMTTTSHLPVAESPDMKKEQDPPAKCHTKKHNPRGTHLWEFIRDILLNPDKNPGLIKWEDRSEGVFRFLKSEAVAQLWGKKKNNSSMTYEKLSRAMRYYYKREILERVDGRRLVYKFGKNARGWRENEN
# Summary of the method: as §1
# SPI1 = SPI1 (Homo sapiens, UniProt P17947 1-270); details: protein: recombinant; tags: N-terminal GST; dsDNA, one strand shown
# Summary of the method: as §1
# SPIB = SPIB (Homo sapiens, UniProt Q01892 1-262); details: protein: recombinant; tags: N-terminal GST; dsDNA, one strand shown
# Summary of the method: as §1
# ELK3 = target: T6, ELK3 (Homo sapiens, UniProt P41970 1-407); details: protein: recombinant; tags: N-terminal GST; dsDNA, one strand shown
# T6 sequence: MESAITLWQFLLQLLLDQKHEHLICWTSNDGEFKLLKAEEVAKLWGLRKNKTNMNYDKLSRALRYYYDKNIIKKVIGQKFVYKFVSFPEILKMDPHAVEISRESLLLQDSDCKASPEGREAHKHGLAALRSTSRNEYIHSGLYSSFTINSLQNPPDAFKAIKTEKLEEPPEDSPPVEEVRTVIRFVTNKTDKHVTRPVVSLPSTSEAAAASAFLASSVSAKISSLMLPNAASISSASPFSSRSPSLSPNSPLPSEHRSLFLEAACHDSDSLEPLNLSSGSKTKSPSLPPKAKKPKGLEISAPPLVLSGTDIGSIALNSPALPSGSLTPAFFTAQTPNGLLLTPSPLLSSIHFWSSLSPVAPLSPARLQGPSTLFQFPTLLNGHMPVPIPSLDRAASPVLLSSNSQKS
# Summary of the method: as §1
# FEV = target: T7, FEV (Homo sapiens, UniProt Q99581 1-238); details: protein: recombinant; tags: N-terminal GST; dsDNA, one strand shown
# T7 sequence: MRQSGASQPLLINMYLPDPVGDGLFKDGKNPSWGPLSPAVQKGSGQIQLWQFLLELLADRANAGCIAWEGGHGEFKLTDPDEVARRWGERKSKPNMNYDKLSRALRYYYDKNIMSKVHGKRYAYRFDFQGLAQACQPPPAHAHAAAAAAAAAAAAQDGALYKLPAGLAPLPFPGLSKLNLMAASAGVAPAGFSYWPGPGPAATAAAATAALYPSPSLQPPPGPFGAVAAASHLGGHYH
# Summary of the method: as §1
# ETV5 = ETV5 (Homo sapiens, UniProt P41161 1-510); details: protein: recombinant; tags: N-terminal GST; dsDNA, one strand shown
# Summary of the method: as §1
# HSF1 = HSF1 (Homo sapiens, UniProt Q00613 1-529); details: protein: recombinant; tags: N-terminal GST; chain copies: 3; dsDNA, one strand shown
# Summary of the method: as §1
# SPIC = target: T8, SPIC (Homo sapiens, UniProt Q8N5J4 1-248); details: protein: recombinant; tags: N-terminal GST; dsDNA, one strand shown
# T8 sequence: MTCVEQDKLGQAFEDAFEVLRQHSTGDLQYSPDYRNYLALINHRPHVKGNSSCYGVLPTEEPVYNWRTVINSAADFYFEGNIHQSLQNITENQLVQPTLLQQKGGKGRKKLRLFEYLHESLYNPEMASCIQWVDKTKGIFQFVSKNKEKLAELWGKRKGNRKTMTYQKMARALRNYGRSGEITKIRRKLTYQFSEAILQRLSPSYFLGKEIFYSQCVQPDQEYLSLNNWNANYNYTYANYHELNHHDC
# Summary of the method: as §1
# ELF4 = ELF4 (Homo sapiens, UniProt Q99607 1-663); details: protein: recombinant; tags: N-terminal GST; dsDNA, one strand shown
# Summary of the method: as §1
# ELK4 = target: T9, ELK4 (Homo sapiens, UniProt P28324-2 1-405); details: protein: recombinant; tags: N-terminal GST; dsDNA, one strand shown
# T9 sequence: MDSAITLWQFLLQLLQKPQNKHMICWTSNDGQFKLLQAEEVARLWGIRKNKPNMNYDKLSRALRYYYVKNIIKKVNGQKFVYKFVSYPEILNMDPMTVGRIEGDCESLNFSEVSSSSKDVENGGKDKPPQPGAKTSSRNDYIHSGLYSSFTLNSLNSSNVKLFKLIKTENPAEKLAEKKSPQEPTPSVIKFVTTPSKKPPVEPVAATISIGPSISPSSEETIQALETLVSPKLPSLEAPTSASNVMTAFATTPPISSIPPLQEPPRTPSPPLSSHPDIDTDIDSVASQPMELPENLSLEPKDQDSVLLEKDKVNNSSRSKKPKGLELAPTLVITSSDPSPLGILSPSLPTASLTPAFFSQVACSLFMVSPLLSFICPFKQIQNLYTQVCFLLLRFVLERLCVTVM
# Summary of the method: as §1
# ETV2 = target: T10, ETV2 (Homo sapiens, UniProt O00321 1-342); details: protein: recombinant; tags: N-terminal GST; dsDNA, one strand shown
# T10 sequence: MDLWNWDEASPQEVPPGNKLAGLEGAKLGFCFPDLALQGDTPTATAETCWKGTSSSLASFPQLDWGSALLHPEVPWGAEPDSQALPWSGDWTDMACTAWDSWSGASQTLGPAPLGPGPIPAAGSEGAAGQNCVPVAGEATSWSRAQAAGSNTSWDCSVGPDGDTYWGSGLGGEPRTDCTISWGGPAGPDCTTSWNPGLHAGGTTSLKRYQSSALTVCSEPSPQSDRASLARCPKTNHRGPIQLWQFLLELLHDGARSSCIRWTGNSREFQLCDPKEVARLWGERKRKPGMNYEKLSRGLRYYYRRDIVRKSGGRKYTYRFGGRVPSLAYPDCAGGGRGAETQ
# Summary of the method: as §1
# ELF3 = target: T11, ELF3 (Homo sapiens, UniProt P78545 1-371); details: protein: recombinant; tags: N-terminal GST; dsDNA, one strand shown
# T11 sequence: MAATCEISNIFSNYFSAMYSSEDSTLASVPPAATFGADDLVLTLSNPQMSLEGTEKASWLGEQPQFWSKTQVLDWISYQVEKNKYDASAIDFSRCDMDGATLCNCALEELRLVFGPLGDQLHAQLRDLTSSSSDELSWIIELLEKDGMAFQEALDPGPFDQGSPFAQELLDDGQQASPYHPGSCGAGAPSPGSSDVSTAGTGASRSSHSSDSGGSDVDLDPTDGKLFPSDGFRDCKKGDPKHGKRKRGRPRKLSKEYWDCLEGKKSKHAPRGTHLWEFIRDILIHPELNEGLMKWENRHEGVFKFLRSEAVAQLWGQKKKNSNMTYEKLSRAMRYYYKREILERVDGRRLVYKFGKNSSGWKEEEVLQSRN
# Summary of the method: as §1
# CRX = CRX (Homo sapiens, UniProt O43186 1-299); details: protein: recombinant; tags: N-terminal GST; dsDNA, one strand shown
# Summary of the method: as §1
# ETV1 = ETV1 (Homo sapiens, UniProt P50549 1-477); details: protein: recombinant; tags: N-terminal GST; dsDNA, one strand shown
# Summary of the method: as §1
# Chain of SPIB (Q01892 whole entry): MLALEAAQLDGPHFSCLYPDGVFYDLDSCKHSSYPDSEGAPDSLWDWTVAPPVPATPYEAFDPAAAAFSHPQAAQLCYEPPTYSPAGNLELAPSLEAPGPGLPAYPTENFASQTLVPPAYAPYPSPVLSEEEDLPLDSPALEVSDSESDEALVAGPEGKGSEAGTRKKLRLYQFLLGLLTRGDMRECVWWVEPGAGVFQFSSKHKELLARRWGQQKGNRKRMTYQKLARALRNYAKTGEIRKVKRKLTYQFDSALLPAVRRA
# Chain of ELF1 (P32519 whole entry): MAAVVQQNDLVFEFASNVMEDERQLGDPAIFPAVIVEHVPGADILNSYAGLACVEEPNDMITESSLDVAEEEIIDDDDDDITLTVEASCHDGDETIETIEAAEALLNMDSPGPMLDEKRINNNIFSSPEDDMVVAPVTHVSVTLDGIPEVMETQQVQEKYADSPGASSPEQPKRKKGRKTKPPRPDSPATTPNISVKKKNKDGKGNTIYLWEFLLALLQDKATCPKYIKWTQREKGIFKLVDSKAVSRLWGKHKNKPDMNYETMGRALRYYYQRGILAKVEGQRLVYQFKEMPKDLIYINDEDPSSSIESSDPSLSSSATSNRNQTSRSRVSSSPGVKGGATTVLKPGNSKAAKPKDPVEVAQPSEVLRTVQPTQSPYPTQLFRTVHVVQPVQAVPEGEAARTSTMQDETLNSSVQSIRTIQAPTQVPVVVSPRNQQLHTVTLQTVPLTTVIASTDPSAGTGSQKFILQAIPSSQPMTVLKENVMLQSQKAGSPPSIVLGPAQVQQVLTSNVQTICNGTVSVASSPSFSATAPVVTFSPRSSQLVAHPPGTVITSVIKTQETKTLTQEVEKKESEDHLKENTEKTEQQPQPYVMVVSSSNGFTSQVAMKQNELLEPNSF
# Chain of ETV1 (P50549 whole entry): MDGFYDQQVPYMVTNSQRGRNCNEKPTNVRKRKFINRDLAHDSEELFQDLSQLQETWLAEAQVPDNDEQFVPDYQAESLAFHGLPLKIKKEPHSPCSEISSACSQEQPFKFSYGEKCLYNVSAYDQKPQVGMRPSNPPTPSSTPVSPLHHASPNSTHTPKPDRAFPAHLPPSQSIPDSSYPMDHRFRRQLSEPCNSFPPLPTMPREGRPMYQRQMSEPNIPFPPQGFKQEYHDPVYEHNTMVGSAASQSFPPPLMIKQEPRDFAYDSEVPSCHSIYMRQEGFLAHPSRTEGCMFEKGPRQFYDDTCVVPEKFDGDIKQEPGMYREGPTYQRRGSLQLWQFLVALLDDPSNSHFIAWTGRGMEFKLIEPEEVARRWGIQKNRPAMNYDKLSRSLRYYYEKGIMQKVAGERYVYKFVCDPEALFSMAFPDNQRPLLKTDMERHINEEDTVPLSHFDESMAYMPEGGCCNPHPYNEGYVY
# Chain of ETV5 (P41161 whole entry): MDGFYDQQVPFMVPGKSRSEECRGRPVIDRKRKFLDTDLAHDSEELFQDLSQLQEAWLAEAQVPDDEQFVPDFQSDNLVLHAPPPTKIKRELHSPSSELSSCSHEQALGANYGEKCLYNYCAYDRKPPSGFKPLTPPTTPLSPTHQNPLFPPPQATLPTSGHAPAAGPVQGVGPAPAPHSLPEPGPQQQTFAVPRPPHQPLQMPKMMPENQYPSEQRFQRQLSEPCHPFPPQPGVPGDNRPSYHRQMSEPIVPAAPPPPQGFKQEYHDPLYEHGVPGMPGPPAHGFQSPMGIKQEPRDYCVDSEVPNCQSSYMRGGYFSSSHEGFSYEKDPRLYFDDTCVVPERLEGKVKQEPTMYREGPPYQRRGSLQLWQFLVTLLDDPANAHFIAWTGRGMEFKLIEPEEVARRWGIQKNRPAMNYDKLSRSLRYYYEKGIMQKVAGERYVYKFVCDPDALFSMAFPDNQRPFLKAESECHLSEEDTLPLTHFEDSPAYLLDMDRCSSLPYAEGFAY
# Chain of HSF1 (Q00613 whole entry): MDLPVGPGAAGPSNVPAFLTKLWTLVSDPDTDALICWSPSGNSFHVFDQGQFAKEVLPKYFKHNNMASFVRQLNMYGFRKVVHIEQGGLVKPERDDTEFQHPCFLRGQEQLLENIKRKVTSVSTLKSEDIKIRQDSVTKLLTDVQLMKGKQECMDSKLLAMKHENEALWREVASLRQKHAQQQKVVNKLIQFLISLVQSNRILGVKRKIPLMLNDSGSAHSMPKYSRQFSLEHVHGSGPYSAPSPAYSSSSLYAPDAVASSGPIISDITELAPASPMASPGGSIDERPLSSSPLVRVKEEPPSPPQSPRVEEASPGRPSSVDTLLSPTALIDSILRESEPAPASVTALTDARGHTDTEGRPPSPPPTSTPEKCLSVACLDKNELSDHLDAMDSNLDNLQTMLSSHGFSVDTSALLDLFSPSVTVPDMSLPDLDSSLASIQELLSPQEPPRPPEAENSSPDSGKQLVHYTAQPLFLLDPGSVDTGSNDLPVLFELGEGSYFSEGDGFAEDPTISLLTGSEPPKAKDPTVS
# Chain of ELF4 (Q99607 whole entry): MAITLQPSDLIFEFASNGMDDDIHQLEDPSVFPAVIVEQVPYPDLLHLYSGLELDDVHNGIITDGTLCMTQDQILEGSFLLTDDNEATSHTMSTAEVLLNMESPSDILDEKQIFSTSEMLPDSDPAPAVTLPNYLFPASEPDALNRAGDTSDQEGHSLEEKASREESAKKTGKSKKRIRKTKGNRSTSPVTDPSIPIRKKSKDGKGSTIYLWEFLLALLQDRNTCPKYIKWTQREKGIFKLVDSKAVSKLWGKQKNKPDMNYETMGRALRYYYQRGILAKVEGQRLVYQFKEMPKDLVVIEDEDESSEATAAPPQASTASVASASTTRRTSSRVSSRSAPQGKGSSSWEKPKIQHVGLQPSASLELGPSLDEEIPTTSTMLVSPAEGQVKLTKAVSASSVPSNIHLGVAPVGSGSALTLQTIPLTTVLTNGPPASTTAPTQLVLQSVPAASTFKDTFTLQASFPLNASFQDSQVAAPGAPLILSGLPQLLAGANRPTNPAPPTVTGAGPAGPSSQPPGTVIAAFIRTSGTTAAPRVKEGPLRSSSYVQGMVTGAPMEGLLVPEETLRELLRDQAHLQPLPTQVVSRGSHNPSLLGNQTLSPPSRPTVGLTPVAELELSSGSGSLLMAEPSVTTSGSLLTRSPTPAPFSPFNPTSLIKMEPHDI
# Chain of CRX (O43186 whole entry): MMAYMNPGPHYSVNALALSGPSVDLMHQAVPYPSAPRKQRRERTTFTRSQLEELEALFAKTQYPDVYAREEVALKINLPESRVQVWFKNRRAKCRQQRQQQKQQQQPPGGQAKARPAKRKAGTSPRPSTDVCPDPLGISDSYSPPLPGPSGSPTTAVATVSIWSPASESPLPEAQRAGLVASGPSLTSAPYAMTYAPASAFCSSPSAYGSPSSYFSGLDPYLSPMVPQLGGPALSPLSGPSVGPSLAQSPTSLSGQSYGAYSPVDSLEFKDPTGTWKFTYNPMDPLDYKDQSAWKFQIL
sequence,measurement,setting,value
GCTTTG,binding signal,FLI1,"1.24 fold enrichment (6-mer frequency, TF over GST control)"
same,binding signal,ELK1,"1.1 fold enrichment (6-mer frequency, TF over GST control)"
same,binding signal,GABPA,"1.11 fold enrichment (6-mer frequency, TF over GST control)"
same,binding signal,ERG,"1.15 fold enrichment (6-mer frequency, TF over GST control)"
same,binding signal,ELF1,"1.14 fold enrichment (6-mer frequency, TF over GST control)"
same,binding signal,EHF,"1.15 fold enrichment (6-mer frequency, TF over GST control)"
same,binding signal,SPI1,"1.07 fold enrichment (6-mer frequency, TF over GST control)"
same,binding signal,SPIB,"1.14 fold enrichment (6-mer frequency, TF over GST control)"
same,binding signal,ELK3,"1.12 fold enrichment (6-mer frequency, TF over GST control)"
same,binding signal,FEV,"1.08 fold enrichment (6-mer frequency, TF over GST control)"
same,binding signal,ETV5,"1.11 fold enrichment (6-mer frequency, TF over GST control)"
same,binding signal,HSF1,"1.23 fold enrichment (6-mer frequency, TF over GST control)"
same,binding signal,SPIC,"1.22 fold enrichment (6-mer frequency, TF over GST control)"
same,binding signal,ELF4,"1.17 fold enrichment (6-mer frequency, TF over GST control)"
same,binding signal,ELK4,"1.22 fold enrichment (6-mer frequency, TF over GST control)"
same,binding signal,ETV2,"1.22 fold enrichment (6-mer frequency, TF over GST control)"
same,binding signal,ELF3,"1.16 fold enrichment (6-mer frequency, TF over GST control)"
same,binding signal,CRX,"1.49 fold enrichment (6-mer frequency, TF over GST control)"
same,binding signal,ETV1,"1.16 fold enrichment (6-mer frequency, TF over GST control)"
